FMDV inh – blocks foot and mouth disease virus | FMDV antiviral cell-based qHTS | actives 1.2% (n = 410,000) | Potency, µM (top dose mostly 57.9 µM), without a hit: at the highest dose activity change, negative = inhibition, hits mostly inhibitors; calls by dose curve; tested in HEK293T cells; further: read-out not given here; potency means the concentration at half of the fitted maximal effect; nearly all actives have a fitted effect of over 45% in size
HCV inh – HCV inhibition | AID 651820 | actives 3.4% (n = 340,000) | Huh7.5.1 HCVcc-Cre infection, luciferase reporter, 44 h | Potency, µM (series often up to 41.8 µM), for inactives: top-dose activity change, negative = inhibition, actives largely listed as inhibitors; active means well fitted inhibition curve with a large enough effect; inconclusive means small, poorly fitted or top-dose-only effect, or another doubt; inactive means no such curve, though single readings can be large or run the other way; further: potency means the concentration at half of the fitted maximal effect
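Luciferase read-out (15 sec integration) after a 15 min room-temperature substrate step quantifies HCVcc-Cre infection. Cells, 1,000 per well, had compound added 4 h post-plating, then virus at ~0.5 moi, and were cultured 44 h.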
VACV mCherry inh – inhibitors of vaccinia virus infection (mCherry reporter signal); Potency, µM (top dose mostly 36.5 µM), for the others: top-dose activity change, negative = inhibition, most hits filed as inhibitors; AID 720579; Vaccinia virus mCherry reporter infection, fluorescence; actives 0.63% (n = 310,000); calls by dose curve; tested in A549 cells; further: potency means the concentration at half of the fitted maximal effect; nearly all actives have a fitted effect of over 35% in size
VACV Venus inh – vaccinia inhibition (Venus reporter) | AID 720580 | Vaccinia virus Venus reporter expression, fluorescence | actives 0.46% (n = 330,000) | Potency, µM (doses to about 36.5 µM), inactives show at the top dose activity change, negative = inhibition, hits mostly inhibitors; calls by dose curve; tested in A549 cells; further: potency means the concentration at half of the fitted maximal effect; nearly all actives have a fitted effect of over 30% in size
HCMV inh – human cytomegalovirus inhibition. HFF cells, HCMV-luciferase reporter, 72 h; stronger effect = lower value. actives 4.5% (n = 410,000). activity change, negative = inhibition, % at 57.5 µM; in the data active means activity change below about -60%; inconclusive means no clear call, values can overlap the other calls; inactive means above about -39%
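HFF cells seeded 16 h at 37C, treated with compounds, infected with luciferase-reporter HCMV at MOI 1 PFU/cell; luciferase read at 72 h post infection, normalized to buffer-only and Salinomycin controls.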
Active calls of the source: *; i = inactive; ? = inconclusive; / = no result given. A selection: hits, their analogues and other compounds. The true share with any hit is near 7.3%. On the % scale 0 is the no-effect control and ±100 the full control effect.

SMILES | FMDV inh | HCV inh | VACV mCherry inh | VACV Venus inh | HCMV inh
COc1cc(C(=O)N/N=C/c2ccc(OC)c(CN3CCN(c4ccc(F)cc4)CC3)c2)ccc1O | ? | 25.1µM* | / | / | -25.0
COc1ccc(-c2noc(N3CCC(C(=O)N(C)c4ccccc4)CC3)n2)cc1 | ? | 11.2µM* | -7.8% | ? | -18.9
CCc1ccccc1NC(=O)CNC(=O)c1cc(C2CC2)nc2c1cnn2C(C)C | -18.3% | ? | / | / | 0.0
CC1CCc2[nH]c3ccc(C(=O)NCCCOC(C)C)cc3c2C1 (configuration not stated) | -9.7% | 10µM* | / | / | -20.1
CCOc1ccc(Nc2ccc3nonc3c2[N+](=O)[O-])cc1 | -23.6% | 6.7% | -11.8% | -11.8% | ?
CCOc1ncccc1C(=O)Nc1ccc(C)c(S(=O)(=O)N2CCCCCC2)c1 | -14.3% | 14.1µM* | / | / | -15.4
CCn1c(=O)c2cc(C(=O)NCCN(C)C)sc2c2ccccc21 | -3.5% | 10µM* | i | ? | 2.1
COc1ccc(C(=O)OCC(=O)NC23CC4CC(CC(C4)C2)C3)c(O)c1 | -20.5% | / | ? | -26.8% | -26.6
CC(C)c1ccc(N(C(=O)c2snc(C(N)=O)c2N)C(C(=O)NCC2CCCO2)c2ccc(N(C)C)cc2)cc1 (configuration not stated) | 17.8µM* | ? | ? | ? | -85.8*
O=C(OCC(=O)N1CCc2ccccc2C1)c1ccc(O)cc1 | 0.0% | -2.3% | / | / | -3.5
CCc1ccc(N(C(=O)c2snc(C(N)=O)c2N)C(C(=O)NCC2CCCO2)c2ccco2)cc1 (configuration not stated) | 5.1% | -10.2% | i | 0.4% | -60.4*
CCC1=NN2C(=N)/C(=C\c3cccn3-c3ccc(C)c(C)c3)C(=O)N=C2S1 | -24.7% | ? | i | -18.7% | -39.6
COCCCN1C(=O)C(=O)/C(=C(/O)c2ccc(C)cc2)C1c1ccccc1 (configuration not stated) | 13.1% | 8.7% | / | -16.4% | 50.6
Cc1nn(-c2ccccc2)c2c1C(c1ccncc1)C(C#N)=C(N)O2 (configuration not stated) | -24.1% | 6.2% | / | -13.8% | 68.0
COc1cccc(C(=O)NC2CCCc3c2cnn3-c2cc(C)cc(C)c2)c1 (configuration not stated) | -11.5% | ? | i | -4.6% | ?
CC1CCCN(C(=O)c2ccc3c(=O)n(Cc4ccc5c(c4)OCO5)c(=S)[nH]c3c2)C1 (configuration not stated) | ? | ? | / | / | -86.8*
S=c1[nH]c2cnc(Cl)nc2[nH]1 | 2.7% | 17.3% | -13.6% | -14.2% | -68.3*
O=c1[nH]nc(-c2ccc(NCCO)c([N+](=O)[O-])c2)c2ccccc12 | -12.0% | 12.2% | i | -12.5% | -29.0
CCOCc1c(C(=O)NC2=Nc3ccccc3NC(CC)=C2C(=O)OCC)oc2ccccc12 | -19.5% | ? | i | -13.3% | ?
CC[n+]1ccc(/C=C/c2c[nH]c3ccccc23)cc1 | ? | 2.82µM* | / | / | -94.1*
O=C(/C=C/c1ccc(S(=O)(=O)N2CCOCC2)cc1)NC(=S)NCCCn1ccnc1 | -10.4% | 22.4µM* | -16.2% | ? | -82.4*
COc1ccc(NC(=O)c2cc(-c3ccccc3Cl)on2)cc1 | 82.7% | ? | / | / | 18.7
Cc1ccc(CNS(=O)(=O)c2c(C(=O)N3CCCCC3)c(C)n(C)c2C)o1 | 31.9% | ? | i | -9.4% | -24.4
Cc1ccc(NC(=O)C2CCCN(C(=O)c3ccc(Cl)cc3)C2)cc1S(=O)(=O)N1CCOCC1 (configuration not stated) | ? | 3.98µM* | i | -26.0% | -72.4*
CSCCC(NS(=O)(=O)c1ccc(Cl)cc1)C(=O)OCC(=O)c1c(C)[nH]c2ccccc12 (configuration not stated) | 35.5µM* | -14.3% | ? | ? | 38.5
FC(F)Oc1ccc(NC(=S)NC2CCSc3ccccc32)cc1 (configuration not stated) | 0.0% | -18.5% | -24.9% | ? | -82.3*
O=C(Nc1ccc(Cl)cc1)C1CCCCN1S(=O)(=O)c1ccccc1 (configuration not stated) | ? | ? | ? | 10µM* | -100.7*

Screens from PubChem BioAssay.
